# Test results reported in ChEMBL document CHEMBL4888484, “Replenishing the malaria drug discovery pipeline: Screening and hit evaluation of the MMV Hit Generation Library 1 (HGL1) against asexual blood stage Plasmodium falciparum ,using a nano luciferase reporter read-out” (2022).
# Screen size: about 4,800 compounds; about 420 (8.8%) showed an effect of 50% or more. This is one part of a sample in which strong results are shown more often than they occur.
# Tested on: Plasmodium falciparum
# Test: Confirmatory screen in NF54 nanoGlo assay, in single point, at 2uM, 72h
# Type: functional, Erythrocyte
# Details: timepoint 72 hour
row,Compound,% Inhibition [%]
1,Cc1cc(C)nc(-n2nc(-c3ccc(Cl)cc3)c3c2NC(=O)C[C@@H]3c2ccc3c(c2)OCO3)n1,-7
2,CC[C@H]1Cn2c(C(=O)NCc3cccs3)cc3c(Cl)ccc(c32)O1,-4
3,Cc1nnc([C@@H]2COCCN2Cc2csc(C)c2)o1,0
4,CC(=O)N1CCCN(S(=O)(=O)Cc2ccccc2Cl)CCNC(=O)[C@@H]2CCC[C@@H]21,0
5,Cc1c(C)n(C[C@H](O)Cn2c(C(F)(F)F)nc3ccccc32)c2c(Cl)cccc12,-6
6,OC(CNC1CCCNc2ccccc21)c1ccc(Cl)s1 (stereo not given),58
7,CCc1nnc2ccc(S(=O)(=O)Nc3cc(F)cc(F)c3)cn12,-5
8,COc1cc(C(=O)Nc2ccc3sc(NC(=O)c4cc(OC)c(OC)c(OC)c4)nc3n2)cc(OC)c1OC,56
9,NC(=NCc1cccc2cccnc12)N1CCN(c2nccs2)CC1,57
10,CC(C(=O)Nc1cc(F)ccc1F)N1CCCC(c2nncn2C(C)C)C1 (stereo not given),-3
11,CC1CCN(C[C@@H](O)CNc2nnc(C(F)(F)F)s2)CC1,-10
12,Cc1nc([C@H](C)NC(=O)c2ccc(S(C)(=O)=O)cc2)cs1,3
13,CCn1cc(Cl)c(C(=O)N2N=C3/C(=C/c4ccc(C)cc4)CCCC3C2c2ccc(C)cc2)n1 (stereo not given),7
14,Cc1nc2ccccc2n1CCC(=O)N1CCN(Cc2ccc3c(c2)OCO3)CC1,2
15,CCNc1nc(C)cc(Nc2ccc(NS(=O)(=O)c3c(C)noc3C)cc2)n1,92
16,O=C(Nc1ccn(Cc2cccnc2)n1)c1ccc(-c2ccccc2F)o1,-2
17,COc1ccc(S(=O)(=O)N(C2CCCCC2)C2CCCCC2)cc1,-11
18,Cc1cc(C)n(-c2ccc(CN3C(=O)NC4(CCCC4)C3=O)cc2)n1,-4
19,Cc1ccc2nc3c(c(N)c2c1)CCCCN3C,-10
20,CC1(C)Oc2ccc(NC(=O)COc3ccccc3)cc2NC1=O,11

row,Compound,% Inhibition [%]
1,Cc1ccccc1NC(=O)N1CCN(C(=O)c2nonc2N)CC1,-7
2,Cc1cc[n+]2c(-c3ccccc3)cc(-c3ccccc3)nc2c1,62
3,CCNC(=O)C(=O)NCc1ccc(OC)cc1,-17
4,COCCN1CC2(CCCC2)N(C(=O)COc2ccc(F)cc2)CC1=O,-7
5,Cc1cc(C(=O)NCCCn2cccn2)nc(N2CCOCC2)n1,0
6,COc1cccc(C(=O)N2CCCO[C@H](C(C)C)C2)c1,-9
7,O=C(Nc1nn(Cc2ccccc2)cc1Cl)c1cc(-c2ccc(OC(F)F)cc2)[nH]n1,4
8,Cc1cccc(Cc2c(C)nn(-c3nc(C)cc(C)n3)c2O)c1,-18
9,CCN1C(=O)c2ccccc2N2C(=O)CC[C@@]12C(=O)Nc1cccc(OC)c1,92
10,CC(C)(C)OC(=O)NC1CCCN(CC2CN(c3ccc(F)cc3)C(=O)O2)C1 (stereo not given),-8
11,Cc1ccc(S(=O)(=O)Nc2c(S(=O)(=O)c3ccccc3)c3nc4ccccc4nc3n2CCc2ccccc2)cc1,97
12,Clc1ccc(COc2ccc(Cl)cc2CNCCCn2ccnc2)c(Cl)c1,95
13,CN(C(=O)Cn1cnc2nc(N3CCC(C(=O)NC4CC4)CC3)sc2c1=O)c1ccccc1,-14
14,Cc1nnc2ccc(S(=O)(=O)N(Cc3ccccc3F)c3ccccc3)cn12,-16
15,CCc1nnc2ccc(S(=O)(=O)Nc3ccc(F)c(F)c3)cn12,-6
16,COc1ccc(OCC(=O)Nc2ccc(N3CCn4c(nc5ccccc54)C3)cc2Cl)cc1,-8
17,O=C(NCc1ccccc1OC1CCC1)N(CCO)C1CC1,-2
18,CCN(CC)[C@H](CNC(=O)C1=NN(C)C(=O)CC1)Cc1ccccc1,2
19,Cc1cn([C@H]2C[C@@H](OC(=O)c3ccccc3)[C@@H](CO)O2)c(=O)[nH]c1=O,-6
20,Cc1cc(C(=O)NCc2ccncc2)no1,-11

row,Compound,% Inhibition [%]
1,c1ccc(-c2cn[nH]c2N2CCNCC2)cc1,-7
2,CCOc1ccc(-n2c(CN3CCN(C(=O)c4ccco4)CC3)nc3ccccc3c2=O)cc1,3
3,Cc1cc(C)c(NC(=O)OCc2cccc3cccnc23)c(C)c1,83
4,COc1ccc([C@H]2[C@H](C(=O)NC3CCCCCC3)CCC(=O)N2C)cc1,-8
5,NC(=O)C1CCN(C(=O)Nc2nc(C(F)(F)F)cs2)CC1,5
6,CC(=O)c1cccc(NC(=O)[C@@]23CCC(=O)N2c2ccccc2C(=O)N3C)c1,76
7,Cc1ccc(C(=O)Nc2ccc(N3CCN(CCC#N)CC3)cc2C(=O)O)cc1,-12
8,Cc1c(C)c2ccc(NC(=O)c3cc4ccccc4o3)cc2[nH]c1=O,74
9,Clc1ccc(NC2(c3noc([C@@H]4CCCCO4)n3)CCC2)cc1,5
10,Cc1c(C(=O)NC[C@](C)(O)c2ccc(F)cc2F)cnn1C,7
11,O=C(Nc1ccc(Cl)cc1)c1cccc(N2C(=O)C3CCC(c4ccccc4)CC3C2=O)c1 (stereo not given),-5
12,Cc1cccc2c(-c3cc(N)nc(N)n3)c[nH]c12,85
13,O=C(Nc1nc2ccc(F)cc2s1)c1cccc2c(Br)cccc12,-1
14,CC1=NN(c2ccccc2)C(O)C1C(c1ccccc1O)C1C(C)=NN(c2ccccc2)C1O (stereo not given),-7
15,CCC(=O)Nc1nc2c(OC)cc(NS(=O)(=O)c3c(C)noc3C)cc2s1,-4
16,Cc1ccc(C(=O)N[C@@H](C)CCc2ccccc2)cc1S(=O)(=O)N1CCN(C)CC1,-20
17,COc1cc(N2CCn3c(nc4cc(Cl)ccc43)C2)ccc1NC(=O)c1ccccc1OC,4
18,O=C(NCc1ccncc1)c1cc(C(=O)C2CCCCC2)c[nH]1,-7
19,CC(=O)N(Cc1ccccc1OCc1c(Cl)cccc1Cl)c1ccc2oc(-c3ccccc3)nc2c1,-13
20,CC(C)[C@@H]1CCc2ccccc2N1Cc1nc(N)nc(N(C)C)n1,-4
